{"source": "paper PMC4552634", "about": "“A New Set of Chemical Starting Points with Plasmodium falciparum Transmission-Blocking Potential for Antimalarial Drug Discovery” (PLoS ONE, 2015)", "note": "In all, about 13,000 compounds went through this assay and about 3,200 (25%) showed an effect of 50% or more. Some of the results follow."}
{"system": "P. falciparum stage V gametocytes", "set-up": "BacTiter-Glo ATP luminescence viability of purified stage V gametocytes in 384-well plates, per cent inhibition versus DMSO", "details": "48 h, 5 µM; inhibitor", "units": {"% Inhibition": "%"}}
{"molecule": "Cc1cccn2c(=O)c3cc(C(=O)NC(C)c4ccccc4)c(=N)n(CCN4CCOCC4)c3nc12", "note": "(stereo not shown) [TCMDC-125137]", "% Inhibition": 27.67}
{"molecule": "O=C(/C=C/c1ccc(Cl)c(Cl)c1)NCCCCCN1CCCN(C(=O)Nc2cccc(C(F)(F)F)c2)CC1", "note": "[TCMDC-135758]", "% Inhibition": 79.21}
{"molecule": "Cc1c(C(=O)NCc2ccncc2)sc2nc(-c3cccc([N+](=O)[O-])c3)cn12", "note": "[TCMDC-124992]", "% Inhibition": -38.46}
{"molecule": "Clc1cc(Cl)c2cc(CNCCCNc3ccc4ccccc4n3)[nH]c2c1", "note": "[TCMDC-140495]", "% Inhibition": 95.02}
{"molecule": "CC1CN(Cc2ccc(C#N)cc2)CCN1c1ccc(NC(=O)c2cccs2)cc1", "note": "(stereo not drawn) [TCMDC-134949]", "% Inhibition": -2.454}
{"molecule": "CCCCNc1nc(NCCCC)c2c(C)c(Cc3ccccc3)c(NCCCC)nc2n1", "note": "[TCMDC-138062]", "% Inhibition": 134}
{"molecule": "O=C(Cc1cccs1)NC(CCCN1CCC(Oc2cccc(Cl)c2)CC1)c1ccc(Cl)c(Cl)c1", "note": "(stereo not drawn) [TCMDC-141902]", "% Inhibition": -47.46}
{"molecule": "CCOc1cc(C(=O)NCCCN2CCCCC2C)ccc1-c1nc2ccc(Cl)cc2[nH]1", "note": "(stereo not shown) [TCMDC-140915]", "% Inhibition": 4.733}
{"molecule": "FC(F)(F)c1ccc2[nH]c(-c3ccc(-c4ccc(CN5CCN(c6cnccn6)CC5)cc4)s3)nc2c1.O=C(O)C(F)(F)F", "note": "[TCMDC-132677]", "% Inhibition": 4.163}
{"molecule": "CCOC(=O)c1[nH]c(-c2ccccc2)nc1NC(=S)NC1CCCCC1", "note": "[TCMDC-131430]", "% Inhibition": 5.591}
{"molecule": "COc1cc(C(=O)Nc2nc3ccccc3[nH]2)ccc1OCC(=O)Nc1cccc(C(F)(F)F)c1", "note": "[TCMDC-125460]", "% Inhibition": 11.63}
{"molecule": "CNCCNCc1ccc(-c2ccc(-c3nc4c(C)cccc4[nH]3)s2)cc1", "note": "[TCMDC-132828]", "% Inhibition": 96.61}
{"molecule": "COc1c(C2CCN(CCN3CCC(NC(=O)c4ccc(-c5ccc(C(F)(F)F)cc5)cc4)CC3)CC2)ccc2c1CCCC2", "note": "[TCMDC-138857]", "% Inhibition": 16.95}
{"molecule": "CN(C)C=Nc1ccc(OCCCCCCOc2ccc(N=CN(C)C)cc2)cc1", "note": "[TCMDC-137575]", "% Inhibition": -11.04}
{"molecule": "Nc1nc(N)c2nc(C3CC=CCC3)c(N)nc2n1", "note": "(stereo not drawn) [TCMDC-141989]", "% Inhibition": 6.679}
{"molecule": "O=C(Nc1ccc(F)cc1)NC1CCN(CCCCCNC(=O)C2CC2c2ccc(Cl)c(Cl)c2)CC1", "note": "(stereo not shown) [TCMDC-136249]", "% Inhibition": 82.82}
{"molecule": "CCc1ccc(CN2CCC(C(=O)Nc3ccc(-c4nc5ccccc5[nH]4)cc3)CC2)o1", "note": "[TCMDC-124686]", "% Inhibition": -27.59}
{"molecule": "CCc1c(CCNCCCCCCNCc2ccc3c(c2CC)OCO3)ccc(OC)c1OC", "note": "[TCMDC-132068]", "% Inhibition": 92.52}
{"molecule": "C=CCn1c(SCC(=O)Nc2cc(C)ccc2OC)nc2sc(C)cc2c1=O", "note": "[TCMDC-123737]", "% Inhibition": -0.9433}
{"molecule": "O=C(NCc1ccc(Cl)cc1)c1ccc(CN2CCCN(CC3CCCCC3)CC2)cc1", "note": "[TCMDC-136441]", "% Inhibition": -2.203}
{"molecule": "CCCCCN1CCC(NS(=O)(=O)c2cccc(C(=O)Nc3ccc(C(F)(F)F)cc3)c2)C1", "note": "(stereo not shown) [TCMDC-132486]", "% Inhibition": -23.98}
{"molecule": "Cc1ccc2c(Cc3cnc(N)nc3N)cc(C)c(N)c2n1", "note": "[TCMDC-137878]", "% Inhibition": -11.15}
{"molecule": "CCN(CC)/C(=N/C(=N)NCc1cccc(Cl)c1)NCCCCCCN/C(=N\\C(=N)NCc1cccc(Cl)c1)N(CC)CC", "note": "[TCMDC-131820]", "% Inhibition": 122}
{"molecule": "Cc1cccc2nc(-c3ccc(-c4cccc(CNCc5ccc(CN)cc5)c4)s3)[nH]c12.O=C(O)C(F)(F)F", "note": "[TCMDC-132812]", "% Inhibition": 115.3}
{"molecule": "CN(C)CCNCc1ccc(-c2ccc3c(Nc4ccc(F)cc4Cl)ccnc3c2)o1", "note": "[TCMDC-138449]", "% Inhibition": 71.06}
{"molecule": "Cc1ccc2[nH]c3c(NCCCN(C)C)ncnc3c2c1", "note": "[TCMDC-124580]", "% Inhibition": 4.888}
{"molecule": "O=C(Nc1nc2cc(S(=O)(=O)NCc3ccc(Cl)c(Cl)c3)ccc2n1CCCn1ccnc1)c1ccc(Cl)cc1", "note": "[TCMDC-141625]", "% Inhibition": -7.697}
{"molecule": "O=C(NCC(NCCCNc1cc(=O)c2ccccc2[nH]1)c1cc(Br)cc(Br)c1)C1=CCCC1", "note": "(stereo not drawn) [TCMDC-140317]", "% Inhibition": -52.55}
{"molecule": "COc1ccc(NC(=O)/C=C/c2ccccc2Cl)cc1OCCN1CCC(Cc2cc3ccccc3[nH]2)CC1", "note": "[TCMDC-140920]", "% Inhibition": -36.18}
{"molecule": "CC(=O)N(Cc1ccc(CC(C)NCCc2cccc(Cl)c2)cc1)Cc1ccc(CC(C)NCCc2cccc(Cl)c2)cc1", "note": "(stereo not shown) [TCMDC-139678]", "% Inhibition": 112.1}
{"molecule": "Cc1cc(N[C@@H](Cc2ccccc2)C(=O)NCc2cccc(F)c2)nc(NCCc2cccs2)n1", "note": "[TCMDC-134812]", "% Inhibition": 147.6}
{"molecule": "O=c1[nH]c2c(cc1CNC1CCCCC1)c(-c1cccc(F)c1)nn2-c1ccccc1", "note": "[TCMDC-125867]", "% Inhibition": 39.49}
{"molecule": "CCOc1cc2ncnc(Nc3ccc(OCc4ccccc4Br)c(OC)c3)c2cc1OCC", "note": "[TCMDC-131938]", "% Inhibition": -6.786}
{"molecule": "O=C(Cc1cccnc1)N(Cc1ccc(-c2ccc(CNCc3cccnc3)cn2)cc1)C1CCN(Cc2ccccc2)CC1", "note": "[TCMDC-141503]", "% Inhibition": 73.31}
{"molecule": "CCCNC(=O)C1CCN(C(c2ccc(Cl)cc2)c2ccc(Cl)cc2)CC1", "note": "[TCMDC-135518]", "% Inhibition": 16.22}
{"molecule": "O=C(NC1CCN(Cc2ccccc2)CC1)c1ccc(-c2nc3cc(Cl)c(Cl)cc3[nH]2)s1", "note": "[TCMDC-140086]", "% Inhibition": -3.887}
{"molecule": "COc1ccc(CN2CCCC(C(=O)c3ccc(C(F)(F)F)cc3)C2)c(O)c1", "note": "(stereo not drawn) [TCMDC-124631]", "% Inhibition": 43.69}
{"molecule": "COc1ccc2nccc([C@@H](O)CN3CCC(NCc4ccc5nnsc5c4)CC3)c2c1", "note": "[TCMDC-140923]", "% Inhibition": 19.95}
{"molecule": "Cc1cccc2nc(-c3ccc(-c4ccc(CN5CCN(c6cnccn6)CC5)cc4)s3)[nH]c12.O=C(O)C(F)(F)F", "note": "[TCMDC-133900]", "% Inhibition": 28.24}
{"molecule": "COc1ccc(CNCC(C)(C)c2nc(-c3ccc(Cl)c(O)c3)c(-c3ccncc3)[nH]2)cc1", "note": "[TCMDC-140538]", "% Inhibition": -60.58}
{"molecule": "Cc1cc(N[C@@H](Cc2ccccc2)C(=O)NCCOc2ccccc2)nc(NCc2ccccc2C)n1", "note": "[TCMDC-134906]", "% Inhibition": -0.6796}
{"molecule": "COc1cc(C(=O)NCc2nn(CCN3CCC(N4CCCC4)CC3)cc2-c2ccc(Cl)c(Cl)c2)cc(OC)c1OC", "note": "[TCMDC-141966]", "% Inhibition": 24.89}
{"molecule": "Cc1cc(C2CCCCN2C)ccc1-c1ccc(C(=O)N2CCc3cc4c(cc32)C2(CCN(C)CC2)CO4)cc1", "note": "(stereo not shown) [TCMDC-139081]", "% Inhibition": 76.58}
{"molecule": "O=C(C=Cc1ccccc1O)N1CCC(CN2CCC(c3c[nH]c4ccccc34)CC2)CC1", "note": "[TCMDC-139912]", "% Inhibition": -49.08}
{"molecule": "O=C(Nc1ccc(C(=O)N2CCN(CCN3CCN(c4cccc(C(F)(F)F)c4)CC3)CC2)cc1)c1cc(Cl)cc(Cl)c1", "note": "[TCMDC-138146]", "% Inhibition": -60.88}
{"molecule": "CCCCCn1c(Sc2ccc(C#N)c([N+](=O)[O-])c2)nnc1-c1ccc(Cl)cc1", "note": "[TCMDC-135598]", "% Inhibition": 19.94}
{"molecule": "Cc1nc(C)c(CC(=O)Nc2cccc(-c3cccc(-c4nc5c(C)cccc5[nH]4)c3)c2)s1", "note": "[TCMDC-136997]", "% Inhibition": 6.613}
{"molecule": "Cc1ccc(CN(Cc2ccc(C(=O)N(C)C)cc2)Cc2ccc3c(c2)OCCO3)cc1C", "note": "[TCMDC-136617]", "% Inhibition": 24.15}
{"molecule": "CC(C)(C)c1ccc(CN2CCC(CNC(=O)c3cc(-c4cccc(C(F)(F)F)c4)cs3)C2)cc1", "note": "(stereo not drawn) [TCMDC-134442]", "% Inhibition": 107}
{"molecule": "Cn1nc(-c2ccc(S(=O)(=O)N3CCC(CCN4CCC(c5c[nH]c6ccccc56)CC4)CC3)s2)cc1C(F)(F)F", "note": "[TCMDC-140168]", "% Inhibition": 106.2}
{"molecule": "COc1cccc(C2CCCN(CCCCNC(=O)c3ccc(NC(=O)c4ccc(Cl)cc4)cc3)C2)c1", "note": "(stereo not drawn) [TCMDC-138283]", "% Inhibition": 16.5}
{"molecule": "O=C(Nc1ccc(F)cc1)NC1CCN(c2ccnc3ccccc23)C1", "note": "(stereo not shown) [TCMDC-133577]", "% Inhibition": 52.59}
{"molecule": "COc1cc(O)c2c(=O)c(OC)c(-c3cccc(Cl)c3OCC(=O)O)oc2c1OC", "note": "[TCMDC-131682]", "% Inhibition": 2.376}
{"molecule": "O=C(Nc1ccc(Cl)cc1)Nc1nc2ccc([N+](=O)[O-])cc2[nH]1", "note": "[TCMDC-137530]", "% Inhibition": 30.09}
{"molecule": "Cc1cccc2nc(-c3ccc(-c4ccc(CN5CCCC(O)C5)cc4)s3)[nH]c12.O=C(O)C(F)(F)F", "note": "(stereo not drawn) [TCMDC-133827]", "% Inhibition": -10.01}
{"molecule": "CC(C)CNC(=O)c1cncc(-c2cccc(CNC3Cc4ccccc4C3)c2)c1", "note": "[TCMDC-134219]", "% Inhibition": -68.65}
{"molecule": "CCCN(CCC)C(=O)c1cc(-c2cccc(C)c2)nc2ccccc12", "note": "[TCMDC-124452]", "% Inhibition": -15.82}
{"molecule": "CCOC(=O)c1c(CSc2ccccc2)oc2cc(CN(C)C)c(O)c(Cl)c12", "note": "[TCMDC-124095]", "% Inhibition": -76.05}
{"molecule": "Cc1ccc(Cn2ncc(N3CCCNCC3)c(Cl)c2=O)cc1NC(=O)Nc1ccc(-c2ccccc2)cc1", "note": "[TCMDC-141924]", "% Inhibition": 99.19}
{"molecule": "CCCc1cc([C@@H](O)[C@@H]2C[C@@H]3CCN2C[C@@H]3CC)c2ccccc2n1", "note": "[TCMDC-131428]", "% Inhibition": -9.828}
{"molecule": "COc1ccc2ncc(F)c(CCN3CCC(NCc4cc(C)c5c(c4)OCCO5)CC3)c2n1", "note": "[TCMDC-136209]", "% Inhibition": 19.66}
{"molecule": "CCN1C(c2ccc(Cl)cc2)C(CNCc2ccccc2O)CC1(C)CO", "note": "(stereo not shown) [TCMDC-124672]", "% Inhibition": -22.05}
{"molecule": "Cc1cccc(Cl)c1S(=O)(=O)N1CCCCC(c2ccc(C(F)(F)F)cc2)=N1", "note": "[TCMDC-134535]", "% Inhibition": 25.02}
{"molecule": "Cc1cc(C2CCN(CCCCNC(=O)c3ccc(-c4ccc(C(F)(F)F)cc4)cc3)CC2)c(C)cc1OCCO", "note": "[TCMDC-138798]", "% Inhibition": -10.99}
{"molecule": "N#Cc1cccc(C(=O)Nc2ccc(-c3nc4ccccc4[nH]3)cc2)c1", "note": "[TCMDC-124812]", "% Inhibition": 70.91}
{"molecule": "Cl.Nc1nc(Nc2cccc(O)c2)nc2ccccc12", "note": "[TCMDC-124459]", "% Inhibition": 5.684}
{"molecule": "NC1CCN(CCNCc2cccc(-c3ccc(-c4nc5ccc(C(F)(F)F)cc5[nH]4)cc3)c2)C1", "note": "(stereo not shown) [TCMDC-133841]", "% Inhibition": 98.1}
{"molecule": "O=C(Nc1ccc([N+](=O)[O-])cc1)c1nn(-c2ccccc2)cc1N=Cc1cccc(O)c1", "note": "[TCMDC-124108]", "% Inhibition": -28.07}
{"molecule": "Cc1ccc(NC(=O)Nc2ccc(Cl)cc2)cc1-c1cccc(C(=O)Nc2ccc(F)cc2)c1", "note": "[TCMDC-133591]", "% Inhibition": -12.79}
{"molecule": "CC(C)(C)Nc1cc(C2CC2)nc(-c2ccccn2)n1", "note": "[TCMDC-124453]", "% Inhibition": 105.8}
